# Where a name gives a salt, the structure may show the parent alone.
# How the values were obtained:
# [1] = system: Staphylococcus aureus MW2 delta-mecA (mecA-); assay: normalized GFP fluorescence (growth of mecA- strain) (fraction of control range); higher = more growth of mecA- strain; conditions: compound concentration: 150 uM; cefoxitin: subinhibitory; fluorescent label: GFP
# How it was run: (§1)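 Fluorescence from DsRed (540/590) and GFP (485/520) was recorded after 20 h of static growth at 37 °C and 90% humidity. The wells held a 1:1 mix of pre-induced S. aureus MW2 cells, gene-bearing with DsRed and gene-deleted with GFP, in LB with a daily-set subinhibitory antibiotic dose, dispensed at 5 µL/well onto 150 μM compound (1.5% DMSO) in 1536-well plates, single replicate. Each channel was scaled per plate between single-strain control medians, excluding plates with high untreated ratios and rows with DsRed/GFP >10.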
# [2] = system: Staphylococcus aureus MW2 (mecA+); assay: normalized DsRed fluorescence (growth of mecA+ strain) (fraction of control range); higher = more growth of mecA+ strain; conditions: compound concentration: 150 uM; cefoxitin: subinhibitory; fluorescent label: DsRed
# How it was run: as §1
SMILES,normalized GFP fluorescence [1],normalized DsRed fluorescence [2]
OC[C@H]1O[C@H]([S-])[C@H](O)[C@@H](O)[C@@H]1O.[Au+],0.232,0.538
CCOC(=O)N1CCC(=C2c3ccc(Cl)cc3CCc3cccnc32)CC1,-0.02,0.807
CCCSc1ccc2[nH]c(NC(=O)OC)nc2c1,0.251,0.742
COc1cc2c(Oc3ccc4[nH]c(C)cc4c3F)ncnc2cc1OCCCN1CCCC1 [Cediranib (AZD2171)],-0.00111,1.4
CN(C)c1nc(N(C)C)nc(N(C)C)n1,0.159,0.887
COc1ccc2cc(CCC(C)=O)ccc2c1,0.292,0.79
CN(C)CCOC(c1ccccc1)c1ccccc1,0.272,0.789
CN(C/C=C/c1ccccc1)Cc1cccc2ccccc12,0.0944,1.02
CC1(C)S[C@@H]2[C@H](NC(=O)COc3ccccc3)C(=O)N2[C@H]1C(=O)O,0.0184,0.0783
C[N+](C)(C)CCOC(N)=O,0.245,0.816
COCCCN1CCC(NC(=O)c2cc(Cl)c(N)c3c2OCC3)CC1 [Prucalopride],0.256,0.927
CC1(C)O[C@@H]2C[C@H]3[C@@H]4C[C@H](F)C5=CC(=O)C=C[C@]5(C)[C@@]4(F)[C@@H](O)C[C@]3(C)[C@]2(C(=O)CO)O1,0.372,0.706
Cc1ccc(C(=O)Nc2ccc(S(=O)(=O)O)c3cc(S(=O)(=O)O)cc(S(=O)(=O)O)c23)cc1NC(=O)c1cccc(NC(=O)Nc2cccc(C(=O)Nc3cc(C(=O)Nc4ccc(S(=O)(=O)O)c5cc(S(=O)(=O)O)cc(S(=O)(=O)O)c45)ccc3C)c2)c1,0.319,0.63
OC(CCN1CCCC1)(c1ccccc1)C1CCCCC1 (configuration not stated),0.159,1.7
CN1CCC[C@@H]1Cc1c[nH]c2ccc(CCS(=O)(=O)c3ccccc3)cc12,0.194,0.948
CCCN(CCC)CCc1cccc2c1CC(=O)N2,0.224,1.03
NC(=O)N1c2ccccc2CC(=O)c2ccccc21,0.596,0.408
Nc1ccn([C@@H]2CS[C@H](CO)O2)c(=O)n1,0.367,0.767
C1CCC(C(CC2CCCCN2)C2CCCCC2)CC1 (configuration not stated),0.000248,0.0259
CNCCC(Oc1ccc(C(F)(F)F)cc1)c1ccccc1 (configuration not stated),-0.00367,1.27
Cc1nnc(C(C)C)n1C1C[C@H]2CC[C@@H](C1)N2CC[C@H](NC(=O)C1CCC(F)(F)CC1)c1ccccc1 (stereo in doubt) [Maraviroc],0.747,0.67
CCOC(=O)[C@H](CCc1ccccc1)N[C@@H](C)C(=O)N1[C@H](C(=O)O)C[C@@H]2CCC[C@@H]21,0.338,0.71
CCC1(C)OC(=O)N(C)C1=O (configuration not stated),0.387,0.876
CC#C[C@]1(O)CC[C@H]2[C@@H]3CCC4=CC(=O)CCC4=C3[C@@H](c3ccc(N(C)C)cc3)C[C@@]21C,0.622,0.695
O=C(O)Cc1ccccc1Nc1c(Cl)cccc1Cl [Diclofenac],0.0393,0.175
CCCN1CCCC[C@H]1C(=O)Nc1c(C)cccc1C [Ropivacaine HCl],0.242,1.01

SMILES,normalized GFP fluorescence [1],normalized DsRed fluorescence [2]
O=C(CCCN1CC=C(n2c(=O)[nH]c3ccccc32)CC1)c1ccc(F)cc1,0.664,0.702
Cc1nc2n(c(=O)c1CCN1CCC(c3noc4cc(F)ccc34)CC1)CCCC2,0.481,0.492
Cc1ccc(NC(=O)c2ccc(CN3CCN(C)CC3)cc2)cc1Nc1nccc(-c2cccnc2)n1 [Imatinib Mesylate],0.184,0.918
C[C@@H]1CC(=O)NN=C1c1ccc(NN=C(C#N)C#N)cc1 [Levosimendan],0.00346,0.512
CN(C)CCN(Cc1ccccc1)c1ccccn1,0.488,0.468
CC(=O)OCC(=O)[C@@]1(O)CC[C@H]2[C@@H]3CCC4=CC(=O)CC[C@]4(C)[C@H]3C(=O)C[C@@]21C,0.843,0.634
NS(=O)(=O)c1cc2c(cc1C(F)(F)F)NCNS2(=O)=O,0.22,0.753
C[C@]12CCC(=O)C=C1C=C[C@@H]1[C@@H]2CC[C@@]2(C)[C@H]1CC[C@@]21CCC(=O)O1,0.191,0.593
CCC(=O)NCC[C@@H]1CCc2ccc3c(c21)CCO3,0.8,0.671
CN1CCCC(n2nc(Cc3ccc(Cl)cc3)c3ccccc3c2=O)CC1 (configuration not stated) [Azelastine hydrochloride (Astelin)],0.112,1.13
CC1=C(/C=C/C(C)=C/C=C/C(C)=C/CO)C(C)(C)CCC1,0.232,0.677
Nc1ccc(S(=O)(=O)Nc2ncccn2)cc1,0.475,0.718
Cc1nc(-c2ccc(OCC(C)C)c(C#N)c2)sc1C(=O)O [Febuxostat (Uloric)],0.0973,0.396
O=C([O-])C(O)[C@H](O)[C@@H](O)[C@H](O)[C@H](O)CO.O=C([O-])C(O)[C@H](O)[C@@H](O)[C@H](O)[C@H](O)CO.[Ca+2] (some centres not stated),0.35,0.718
COC(=O)[C@@H]1CC2=CC(=O)CC[C@]2(C)[C@@]23O[C@@H]2C[C@@]2(C)[C@@H](CC[C@@]24CCC(=O)O4)[C@H]13 [Eplerenone],0.583,0.645
COc1ccc(-c2ccc3cc(C(=O)O)ccc3c2)cc1C12CC3CC(CC(C3)C1)C2,0.582,0.97
CC(C)C[C@H](NC(=O)[C@H](CCc1ccccc1)NC(=O)CN1CCOCC1)C(=O)N[C@@H](Cc1ccccc1)C(=O)N[C@@H](CC(C)C)C(=O)[C@@]1(C)CO1 [Carfilzomib (PR-171)],0.271,1.11
CCC[C@H](N[C@@H](C)C(=O)N1[C@H](C(=O)O)C[C@@H]2CCCC[C@@H]21)C(=O)OCC [Perindopril Erbumine (Aceon)],0.225,0.779
CCCNC(C)C(=O)Nc1ccccc1C (configuration not stated),0.223,0.919
C[C@@H]1C[C@H]2[C@@H]3CCC4=CC(=O)C=C[C@]4(C)[C@@]3(Cl)[C@@H](O)C[C@]2(C)[C@@]1(OC(=O)c1ccco1)C(=O)CCl,0.456,1.18
NS(=O)(=O)c1cc(Cl)c(Cl)c(S(N)(=O)=O)c1 [Dichlorphenamide (Diclofenamide)],0.31,0.653
O=C(NCCN1CCOCC1)c1ccc(Cl)cc1 [Moclobemide],0.558,0.739
CNC(=O)CN(CCN(CCN(CC(=O)O)CC(=O)NC)CC(=O)O)CC(=O)O.O.[Gd] [Gadodiamide (Omniscan)],0.443,0.566
CC(=O)CCCCn1c(=O)c2c(ncn2C)n(C)c1=O,0.276,0.952
CN(Cc1cc(Br)cc(Br)c1N)C1CCCCC1,0.459,0.919
CS(=O)(=O)c1ccc(C2=C(c3ccccc3)C(=O)OC2)cc1,0.195,0.89

SMILES,normalized GFP fluorescence [1],normalized DsRed fluorescence [2]
CCC(=O)O[C@]1(C(=O)SCF)[C@H](C)C[C@H]2[C@@H]3C[C@H](F)C4=CC(=O)C=C[C@]4(C)[C@@]3(F)[C@@H](O)C[C@@]21C,0.777,0.959
CN(C)CCC=C1c2ccccc2C=Cc2ccccc21,0.0981,1.21
C=CC(N)CCC(=O)O (configuration not stated),0.441,0.716
CC(C)(C#N)c1cc(Cn2cncn2)cc(C(C)(C)C#N)c1,0.351,0.796
CCC(=O)O[C@@H](O[P@](=O)(CCCCc1ccccc1)CC(=O)N1C[C@H](C2CCCCC2)C[C@H]1C(=O)O)C(C)C [Fosinopril sodium (Monopril)],0.0781,0.378
CC(=O)N(CC(O)CN(C(C)=O)c1c(I)c(C(=O)NCC(O)CO)c(I)c(C(=O)NCC(O)CO)c1I)c1c(I)c(C(=O)NCC(O)CO)c(I)c(C(=O)NCC(O)CO)c1I (configuration not stated),0.268,0.83
C[C@](N)(Cc1ccc(O)c(O)c1)C(=O)O,0.258,0.703
Cc1cnc(NC(=O)C2=C(O)c3ccccc3S(=O)(=O)N2C)s1,0.204,0.469
O=C(C1CCCCC1)N1CC(=O)N2CCc3ccccc3C2C1 (configuration not stated),0.421,0.542
COc1ccc2c(c1OC)C(=O)O[C@@H]2[C@H]1c2c(cc3c(c2OC)OCO3)CCN1C,0.473,0.698
CCCC1O[C@@H]2C[C@H]3[C@@H]4CCC5=CC(=O)C=C[C@]5(C)[C@H]4[C@@H](O)C[C@]3(C)[C@]2(C(=O)CO)O1 (some centres not stated),0.226,1.12
NS(=O)(=O)c1cc2c(cc1Cl)NC(C(Cl)Cl)NS2(=O)=O (configuration not stated),0.381,0.814
CC(=O)Oc1ccccc1C(=O)O [Aspirin (Acetylsalicylic acid)],0.393,0.803
Cc1cccc(C)c1NC(=O)C(C)N (configuration not stated),0.842,0.486
Nc1nc(Cl)nc2c1ncn2[C@H]1C[C@H](O)[C@@H](CO)O1 [Cladribine],0.546,0.824
C=C1[C@H](CO)[C@@H](O)C[C@@H]1n1cnc2c(=O)[nH]c(N)nc21 [Entecavir hydrate],0.319,0.447
C[n+]1ccccc1C=NO,0.166,0.637
COCCOC(=O)C1=C(C)NC(C)=C(C(=O)OC/C=C/c2ccccc2)C1c1cccc([N+](=O)[O-])c1 (configuration not stated) [Cilnidipine],0.176,0.777
O[C@H]1[C@H](O)[C@@H](O)[C@H](O)[C@@H](O)[C@H]1O,0.236,0.698
Cc1ccc(O)c([C@H](CCN(C(C)C)C(C)C)c2ccccc2)c1 [Tolterodine tartrate (Detrol LA)],0.08,0.489
O=C(O)P(=O)(O)O,0.285,0.7
C[C@H]1C[C@H]2[C@@H]3CCC4=CC(=O)C=C[C@]4(C)[C@@]3(F)[C@@H](O)C[C@]2(C)[C@@]1(O)C(=O)CO [Betamethasone (Celestone)],0.0397,1.3
CNC(C)C1CCC(N)C(OC2C(N)CC(N)C(OC3OCC(C)(O)C(NC)C3O)C2O)O1 (configuration not stated),0.397,0.522
O=C(NCCO[N+](=O)[O-])c1cccnc1 [Nicorandil (Ikorel)],0.624,0.986

# Reference: the supplement of paper PMC7695840
